Experimental data reported in PubChem BioAssay (NCATS).
Records with an inconclusive call do not appear. The source made the active and inactive calls. The call rests on the fitted dose curve; in most records, active means well fitted cell-killing curve with a large enough effect; inconclusive means small, poorly fitted or top-dose-only effect, or effect the other way; inactive means no such curve, though single readings can be large or run the other way. Positions of bridges follow the written chain, without caps; N, C: chain ends. Non-standard residues stand in square brackets, D forms with d. Residues, ends and D or L forms follow the SMILES beside them. ξ: configuration not given here. *: point of attachment. Octanoyl(6-Me) = CCC(C)CCCCC(=O)*; ξThr(3R) = C[C@@H](O)C(N)C(=O)O; dDab = NCC[C@@H](N)C(=O)O; Dab = NCC[C@H](N)C(=O)O; Cbz = O=C(OCc1ccccc1)*

assay: Quantitative High-Throughput drug screen in 47 multiple myeloma cell lines against the NCATS MIPE library collection: RPMI8226_ATCC cell viability assay (AID 1919871); settings: RPMI8226 myeloma viability, CellTiter-Glo ATP luminescence, 48 h; series mostly up to 45.8 µM; further: nearly all actives have a fitted effect of over 30% in size
Procedure, shortened: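 ATP-based CellTiter-Glo luminescence after 48 h drug exposure (37 °C, 5% CO2) of 500 myeloma cells per well. DMSO-only wells set 100% viability, media-only wells 0%; MIPE 4.0 library added by pin tool.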
Potency means the concentration at half of the fitted maximal effect.

Row | Structure (SMILES) | Potency
1 | CC(=O)[C@]1(O)Cc2c(O)c3c(c(O)c2[C@@H](O[C@H]2C[C@H](N)[C@@H](O)[C@H](C)O2)C1)C(=O)c1ccccc1C3=O | 0.418 µM (active)
2 | CCC(C)CCCCC(=O)N[C@@H](CCN)C(=O)NC(C(=O)N[C@H](CCN)C(=O)N[C@@H]1CCNC(=O)C([C@@H](C)O)NC(=O)[C@@H](CCN)NC(=O)[C@@H](CCN)NC(=O)[C@@H](CC(C)C)NC(=O)[C@H](Cc2ccccc2)NC(=O)[C@H](CCN)NC1=O)[C@@H](C)O (stereo partly drawn) ({Octanoyl(6-Me)}-[Dab][ξThr(3R)][dDab][dDab][Dab]F[dL][dDab][dDab][ξThr(3R)]; lactam 4-C) | inactive
3 | CC(C)NC[C@@H](C(=O)N1CCN(c2ncnc3c2[C@H](C)C[C@H]3O)CC1)c1ccc(Cl)cc1 | 11.8 µM (active)
4 | CN(C)c1ccc2cc(C(=O)N[C@@H](CCCN=C(N)CCl)C(=O)NCc3ccccc3)ccc2c1 | 18.7 µM (active)
5 | COc1cc(C(C)C)c(Oc2cnc(NC(CO)CO)nc2N)cc1I | 3.32 µM (active)
6 | CC(C)C[C@@H](C=O)NC(=O)[C@H](CC(C)C)NC(=O)[C@H](CC(C)C)NC(=O)OCc1ccccc1 (Cbz-Leu-Leu-Leu-aldehyde) | 0.833 µM (active)
7 | CC(=O)O[C@]1(C(C)=O)CC[C@H]2[C@@H]3C=C(C)C4=CC(=O)CC[C@]4(C)[C@@H]3CC[C@@]21C | 14.8 µM (active)
8 | CCOC(=O)[C@@H](N)Cc1ccc(-c2cc(O[C@H](c3ccc(Cl)cc3-n3ccc(C)n3)C(F)(F)F)nc(N)n2)cc1 | 20.9 µM (active)
